The list is not random: actives were taken first. Their share in the collection is about 5%.
PREPL inhibitor = inhibitors of human prolyl oligopeptidase-like enzyme PREPL | recombinant PREPL, fluorescence polarization activity-based probe | inhibition, % at 5.96 µM | actives 0.68% (n = 320,000) | AID 2751;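 note: 0% = enzyme with DMSO and 100% = wells lacking enzyme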
ALR inh = blocks human ALR sulfhydryl oxidase activity; purified ALR, DTT oxidation, H2O2 HRP-luminol luminescence; AID 485317; P55789; inhibition, % (concentration not given with the values); actives 3.8% (n = 290,000);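 active = mean replicate inhibition above about 79%, with every replicate also reaching it, limit read from the data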
CHT inh = human CHT choline transport inhibition | Q9GZV3 | CHT-expressing cells, membrane potential dye, choline response; active compounds read low | actives 0.86% (n = 310,000) | AID 488975 | B-score at 10 µM;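 active = B-score over 3 SD under the library average, and starting fluorescence ratio not unusually high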;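 note: choline stimulus applied at its EC90 after an EC20 pre-addition; B-score computed on integrated fluorescence ratio after choline addition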
CHT PAM = allosteric activators of human choline transporter CHT; B-score at 10 µM; Q9GZV3; actives 0.49% (n = 310,000); AID 488977; CHT-expressing cells, membrane potential dye, choline EC20; active compounds read high; LV-AA mutant CHT in HEK293 cells;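 active = initial fluorescence not abnormally high and integrated response B-score, plate-corrected, over 3 SD above library mean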
AI-2 QS mod = modulates the Vibrio harveyi AI-2 quorum sensing system. AID 2094. actives 0.4% (n = 300,000). activity change, % at 7.5 µM. Vibrio harveyi JMH597 AI-2 luminescence/OD600 ratio, 9 h; active compounds read low; strain lacks LuxN and CqsS sensors; 0 = neutral-control median; in the data active = activity change below about -75%, passing the limit was not always enough;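 note: luminescence divided by OD600 gain over 9 h not by final OD600 alone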
PREPL confirm = human PREPL inhibition, confirmation; AID 2803; actives 67% (n = 2,000); inhibition, % at 5.96 µM; recombinant PREPL, fluorescence polarization activity probe; shares compounds with PREPL inhibitor;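 note: 0% = protein with DMSO and 100% = wells lacking protein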
Starred values were filed as active, the others as inactive; i = inactive; ? = inconclusive; . = no result shown. Cut-off read from the data, not from the text of the source, unless noted: active = inhibition above about 43%; inactive = the rest.

SMILES	PREPL inhibitor	ALR inh	CHT inh	CHT PAM	AI-2 QS mod	PREPL confirm
CC(=O)N1CCN(c2ccc(NCc3cccc(C)c3)cc2)CC1	59.2*	99.2*	.	.	.	34.4
CCOC(=O)c1ccc2nc(C)c(CCC(C)=O)c(Cl)c2c1	-2.1	3.9	i	i	12.6	.
O=S(=O)(NC1CCCCC1N1CCC(O)CC1)c1ccccc1 (stereo unspecified)	-17.0	-15.6	i	i	34.0	.
COc1cc(C#Cc2c(-c3cncn3C)n(C)c3ccc(-c4ccc(CN5CCOCC5)cc4)cc23)cc(OC)c1	45.3*	8.5	.	.	.	29.3
CCCCC(CC)C(=O)Nc1cc(C(=O)NCCC)ccc1N1CCC2(CC1)CC(c1ccccc1)=NO2 (stereo unspecified)	50.4*	7.8	i	i	28.3	55.4*
c1ccc2c(c1)Cc1ccccc1O2	4.6	4.6	i	i	.	.
CNC(=O)/C(C#N)=C/c1c(N2CCN(c3ccc(OC)cc3)CC2)nc2c(C)cccn2c1=O	52.2*	14.0	i	i	18.1	43.9*
Cc1ccccc1NC(=O)Cc1nc(COC(=O)c2cc(Cl)ccc2O)cs1	4.7	-6.7	i	i	6.3	.
CCC[C@@H](CN1CCC[C@H]1CN1C(N)=NC[C@@H]1Cc1ccccc1)N1C[C@@H]([C@H](C)CC)N(CCc2ccc(Cl)c(Cl)c2)C1=N	43.4*	-4.8	.	.	.	30.7
CCc1ccc(OCC(=O)Nc2ccc(N3CCN(C(=O)c4ccccc4)CC3)cc2)cc1	58.1*	-4.7	i	i	17.1	56.4*
NNC(=O)c1oc2nc(-c3ccco3)cc(-c3ccco3)c2c1N	47.4*	-10.1	i	i	7.1	57.2*
Cc1ccc(NS(=O)(=O)c2cc3c4c(cccc4c2)C(=O)NC3=O)cc1C	44.7*	.	i	i	37.0	31.0
CC(C)(C)C(=O)CSc1ncnc2sc3c(c12)CCC3	16.9	2.1	i	i	17.1	.
CC1CCC2(CC1)NC(=O)N(NC(=O)c1cc3ccccc3o1)C2=O (stereo unspecified)	4.6	-3.0	.	.	.	.
O=C(Cc1ccc(Cl)cc1)Nc1ccc(Br)cc1	3.5	-4.0	i	i	-29.9	.
COc1cc(/C=C/[N+](=O)[O-])ccc1OC(=O)/C=C/c1ccc(F)cc1	47.3*	-9.5	i	i	-9.2	45.8*
O=C(Cc1ccccc1)Nc1ccccc1Oc1ccccc1	-6.4	-34.1	i	i	8.7	.
O=C1OC[C@@H]2CCCN2C(=O)[C@@H](CC(=O)N(CCO)Cc2ccccc2)C/C=C\CC[C@H]1Cc1ccc(F)cc1	43.8*	-7.3	.	.	.	30.4
Cc1cccc(OCC(=O)Nc2ccc(N3CCN(C(=O)c4ccccc4)CC3)cc2)c1C	53.0*	-1.4	i	i	6.9	54.4*
COc1ccc(S(=O)(=O)N2CCOC2CNC(=O)C(=O)NCC(C)C)cc1OC (stereo unspecified)	2.5	-11.6	i	i	16.4	.
CC(=O)c1cccc(NC(=O)c2ccc([N+](=O)[O-])o2)c1	-1.5	-17.2	i	i	?	.
CN(C)c1ccc(CN(C(=O)/C=C/c2ccccc2Cl)C2CCS(=O)(=O)C2)cc1 (stereo unspecified)	49.9*	-6.1	i	i	2.1	48.5*
Cc1ccc(S(=O)(=O)N2CCN(C(=O)c3cccs3)CC2)c(C)c1	-7.7	5.6	i	i	13.8	.
C=CCC[C@@H](Cc1ccc(F)cc1)C(=O)OC[C@@H]1CCCN1C(=O)[C@H](CC=C)CC(=O)N[C@H](CO)Cc1ccccc1	44.5*	-5.3	.	.	.	27.2
CC(=O)N1CCN(c2ccc(NCc3ccc(F)cc3)cc2)CC1	66.8*	98.8*	i	i	40.8	39.2
SMILES	PREPL inhibitor	ALR inh	CHT inh	CHT PAM	AI-2 QS mod	PREPL confirm
CCn1c(C)nc2cc(C(=O)N/N=C/c3cccc(O)c3O)ccc21	44.6*	99.0*	i	i	-12.5	39.3
CN(CC(=O)N1CCN(Cc2ccccc2)CC1)C(=O)Cc1ccc(Cl)c(Cl)c1	45.7*	-6.3	.	.	.	42.9
O=C(O)CC(c1cccc(O)c1)N1Cc2ccccc2C1=O (stereo unspecified)	1.0	-3.8	i	i	10.3	.
Cc1ccc(Oc2ncccc2C(=O)NC2CCSC2=O)cc1 (stereo unspecified)	-0.3	-9.5	i	i	22.1	.
Cc1nnc2c(N(C)S(=O)(=O)c3ccccc3)nc3ccccc3n12	5.5	4.9	i	i	30.6	.
COc1ccc2[nH]cc(C(O)CN3CCN(c4ccccc4)CC3)c2c1 (stereo unspecified)	.	.	.	.	2.3	.
O=C1CSC(c2cccnc2)N1C1CCCCC1 (stereo unspecified)	4.9	0.6	i	i	28.9	.
CC(C)(C)[C@@H]1COC(=O)[C@@H](Cc2ccc(F)cc2)C/C=C\C[C@H](CC(=O)N(CCO)Cc2ccccc2)C(=O)N1	56.4*	-4.8	.	.	.	46.5*
N#Cc1c(N)c2ccccn2c1C(=O)c1ccc(Br)cc1	-21.5	.	i	i	4.6	.
CC1(C)N=C(N)N=C(N)N1c1ccc(Oc2ccc(Cl)cc2)c(Cl)c1	55.0*	-4.3	i	i	20.2	52.4*
C#CCOCCOCCOCCNc1nc(N2CCN(C(=O)[C@H](CCCCN)n3cc([C@@H](N)C(C)CC)nn3)CC2)nc(N2CCN(C(=O)[C@H](Cc3cc4ccccc4[nH]3)n3cc([C@@H](N)C(C)CC)nn3)CC2)n1 (stereo partly specified)	57.1*	-13.7	.	.	.	53.2*
CCCCOc1cccc(/C=C(\C#N)C(=O)NC2CC2)c1	3.3	47.4	i	i	10.5	.
COc1ccc(C(=O)CCc2ccccc2)cc1	-1.7	-1.6	i	i	-59.2	.
CCc1nn(C(CC)C(=O)NCCCN2CC(C)CC(C)C2)c(=O)c2cc3oc(C)cc3n12 (stereo unspecified)	12.0	-8.3	i	i	6.8	.
COc1cccc(N2CC(=O)N(NC(=O)CSc3nc(C)cc(C)c3C#N)CC2=O)c1	12.9	-0.9	i	i	11.0	.
CCN(CC)CCNC(=O)c1ccc(NC(=O)c2ccc(S(=O)(=O)N3CCCCCC3)cc2)cc1	1.3	-15.3	i	i	16.4	.
COc1ccc(OC)c(-c2c3cc(O)c(=O)cc-3oc3cc(O)c(O)cc23)c1	78.5*	80.4*	i	i	.	76.7*
COc1ccccc1Nc1nc(N)nc(CSC(=S)N2CC(C)CC(C)C2)n1 (stereo unspecified)	-0.2	-16.3	i	i	33.8	.

Screens deposited in PubChem BioAssay by several laboratories.
